Compound activity (PubChem)
Hits are enriched below; roughly 7.4% of the tested compounds scored in any of these assays.
3T3 cytotox – kills NIH 3T3 cells; NIH 3T3 viability, CellTiter-Glo ATP luminescence, 48-72 h; Potency, µM (titrated, usually from 96.7 µM), for the others: top-dose activity change, negative = cytotoxicity, hits mostly inhibitors; 4.3% of 94,000 active; also: nearly all actives have a fitted effect of over 55% in size
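Cytotoxicity was measured by CellTiter-Glo ATP luminescence after 48 or 72 h compound exposure at 37 °C. Mouse NIH 3T3 fibroblasts were seeded at 400 cells/well and dosed by 23 nL pin transfer.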
SNCA expr inh – SNCA gene expression inhibition. HEK-293 SNCA-luciferase knock-in, luminescence, 24 h. 0.17% of 140,000 active. Potency, µM (titrated, usually from 57.2 µM), for inactives: top-dose activity change, negative = inhibition, actives largely listed as inhibitors;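 also: plate controls were DMSO cells for no effect and cell-free wells for full effect; nearly all actives have a fitted effect of over 45% in size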
HEK cytotox – HEK 293 cell cytotoxicity; 6.6% of 94,000 active; HEK 293 viability, ATP luminescence (CellTiter-Glo), 48-72 h; Potency, µM (doses to about 115 µM), for the others: top-dose activity change, negative = cytotoxicity, hits mostly inhibitors; also: nearly all actives have a fitted effect of over 60% in size
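Viability of HEK 293 cells, plated at 250 cells/well, was judged by cellular ATP after compound treatment for 48 or 72 hr. Luminescence was imaged 10 min after CellTiter-Glo addition at room temperature.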
SNCA viab count – counter-screen for SNCA expression inhibitors: cell viability | 0.12% of 150,000 active | Potency, µM (top dose mostly 57.1 µM), for the others: top-dose activity change, negative = cytotoxicity, usual class: cytotoxic | HEK-293-SNCA-luc viability, GF-AFC fluorescence, 24 h;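 also: 0% = DMSO-treated cells and -100% = medium-only wells without cells; nearly all actives have a fitted effect of over 30% in size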
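HEK-293-SNCA-luc cells (1500/well) plated 24 h, then exposed 24 h to a dilution series; GF-AFC added 30 min at 37C, fluorescence 405/540 nm; normalised to medium-only and DMSO wells, Hill fit.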
hNpr1 antagonist – blocks ANP-stimulated signaling of human Npr1 receptor | AID 1347048 | Potency, µM (series often up to 46.3 µM), inactives show at the highest dose activity change, negative = inhibition, most hits filed as inhibitors | 1.6% of 76,000 active | HEK293 hNpr1 GloSensor cGMP, ANP-stimulated luminescence | P16066; calls by dose curve; also: nearly all actives have a fitted effect of over 60% in size
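Compound pre-incubated 30 min at room temperature on GloSensor-loaded HEK293 cells stably carrying hNpr1 and the pGS-40F cGMP biosensor. Stimulation uses hNppA at 0.1 nM final; luminescence is taken at baseline and 20 min post-agonist.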
Luciferase inh – inhibitors of firefly (Photinus pyralis) luciferase. P08659. purified P. pyralis luciferase, luminescence, biochemical. Potency, µM (series often up to 115 µM), most hits filed as inhibitors. 2.5% of 76,000 active; also: nearly all actives have a fitted effect of over 65% in size
Target sequence (P08659 whole entry, looked up): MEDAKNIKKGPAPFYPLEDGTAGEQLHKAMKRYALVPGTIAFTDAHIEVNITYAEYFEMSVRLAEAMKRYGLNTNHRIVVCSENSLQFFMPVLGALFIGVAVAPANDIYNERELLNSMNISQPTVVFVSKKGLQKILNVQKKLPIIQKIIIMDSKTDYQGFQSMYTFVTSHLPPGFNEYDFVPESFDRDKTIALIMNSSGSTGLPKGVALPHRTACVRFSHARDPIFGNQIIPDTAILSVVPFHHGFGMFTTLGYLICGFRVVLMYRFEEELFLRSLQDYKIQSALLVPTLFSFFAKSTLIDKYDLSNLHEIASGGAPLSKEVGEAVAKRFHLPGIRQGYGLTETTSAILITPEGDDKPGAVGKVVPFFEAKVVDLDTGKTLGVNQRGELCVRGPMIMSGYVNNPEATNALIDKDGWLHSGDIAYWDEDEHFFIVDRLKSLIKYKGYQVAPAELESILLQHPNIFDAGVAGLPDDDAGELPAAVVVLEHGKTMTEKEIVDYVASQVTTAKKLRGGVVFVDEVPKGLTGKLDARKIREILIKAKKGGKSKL
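Purified P. pyralis luciferase (10nM final) in 50mM Tris acetate pH 7.5, 10mM Mg acetate, 0.01% Tween-20, 0.05% BSA with 10uM D-luciferin and 10uM ATP. Compounds titrated qHTS. Luminescence imaged on CCD.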
Starred values were filed as active, the others as inactive; i = inactive; ? = inconclusive; · = no result given; [ ] = remark or other dose. Unless noted, calls follow the shape of the dose curve; as a rule, active = well fitted curve in the direction sought with a large enough effect; inconclusive = small, poorly fitted or top-dose-only effect, or another doubt; inactive = no such curve, though single readings can be large; an effect the other way counts as inactive or inconclusive. Unless noted, % is scaled to controls: 0 for no effect and ±100 for the full control effect; potency is read from the fitted curve at half-maximal effect.

SMILES	3T3 cytotox	SNCA expr inh	HEK cytotox	SNCA viab count	hNpr1 antagonist	Luciferase inh
Clc1ccc(-c2cnc([C@@H]3COCCN3Cc3ccccn3)[nH]2)cc1	?	-28%[87.6 µM]	?	-1%[87.6 µM]	-4%[70.6 µM]	i
CN(C)c1ccc(CN[C@H]2CC(C)(C)[C@@H]3C[C@@](C)(O)CC[C@]23CCC(=O)NCCc2c[nH]c3ccccc23)cc1	18µM*	?	18µM*	?	-9%	i
COc1ccccc1Nc1ccnc(N2CCC(N[S+](=O)([O-])c3ccc(C)cc3)CC2)n1	?	8%	32µM*	2%[12.5 µM]	·	·
Cc1ccc(OCc2nc(C3CCN(C(=O)NCc4ccccc4)C3)no2)cc1 (stereo not given)	?	3%	45µM*	1%	·	·
CC(C)(C)CC(=O)N1CCC(N2C(=O)N(Cc3cccnc3)CC23CCOC3)CC1 (stereo not given)	-28%	-7%	-22%	0%	·	·
COc1ccc(-c2noc([C@@H]3C[C@@H](O)CN3Cc3cccc(C#N)c3)n2)cc1	-26%[138 µM]	85%[87.6 µM]	?	-17%[87.6 µM]	?	22µM*
CC(C)CNc1ccc2c(n1)C(C)(C(=O)NC(C)C)CN(Cc1ccccc1)C2 (stereo not given)	35µM*	?	63µM*	?	?	i
COc1ccc(-c2cc(-c3ccc(OC)nc3)cn3cncc23)cc1	40µM*	5%[87.6 µM]	89µM*	-14%[87.6 µM]	-12%[70.6 µM]	i
COc1cccc(-c2ccc(S(=O)(=O)N3CCSCC3)cc2)n1	?	10%	45µM*	-2%	-5%	i
CNC(=O)c1cc(C2CC2)nc2c1c(C1CCCN1[S+](C)(=O)[O-])nn2C (stereo not given)	-22%	·	0%	·	·	·
COc1ccccc1Cn1ccn2nc3c(c2c1=O)CCCC3	?	32%	45µM*	-9%	-4%	i
O=C(NCc1ccccc1F)c1ccc2nc(-c3ccccn3)oc2c1	?	41%[87.6 µM]	71µM*	-5%[87.6 µM]	·	·
COc1ccccc1C(=O)N1CC(Oc2ccc(-c3noc(-c4ccncc4)n3)cc2)C1	35µM*	-26%	?	-26%	·	·
Cc1ncsc1C(=O)N1CCNc2cnc(Nc3cccc(C(F)(F)F)c3)nc2C1	?	-10%	?	-2%	?	i
Cc1ccc(CN(C)Cc2ccc(-c3ccccc3)cc2)cc1	?	4%[87.6 µM]	?	?	19%[70.6 µM]	i
O=C(NC1CCCN(c2cc(-c3ccc(F)cc3)[nH]n2)C1)c1cc(F)ccc1F (stereo not given)	?	1%	45µM*	-23%	-21%	i
NC(=O)c1ccc([N+](=O)[O-])cc1Cl	·	-8%[25.6 µM]	·	2%[23.9 µM]	·	·
COc1ccc2nc(C[C@@H]3C[C@@H](C(C)C)[C@H](CNCc4ccccn4)C=C3C)[nH]c2c1	?	?	79µM*	?	-25%[70.6 µM]	i
FC(F)(F)c1ccc(CNc2ccc(Cc3c[nH]c4ncccc34)cn2)cc1	·	·	·	-14%	·	·
CC(C)C[C@H](NC(=O)CNC(=O)OCc1ccccc1)C(=O)N[C@@H](Cc1ccccc1)C(=O)CCl	·	·	·	24µM*	·	·
COc1ccccc1-c1cccc(C(=O)N2CCC[C@H]2C(=O)NCCCc2ccccc2)c1	?	-12%	?	-7%[12.5 µM]	·	·
CNC(=O)c1onc(-c2ccc(Cl)cc2)c1[C@H](C)O	-36%[174 µM]	1%[87.6 µM]	-32%[230 µM]	-4%[87.6 µM]	-9%[70.6 µM]	i
COc1ccc(CO[C@H]2COCCN(c3nc4ccccc4s3)C2)cc1	?	37%[87.6 µM]	100µM*	0%[87.6 µM]	-5%[70.6 µM]	?
Cn1cccc1CN1CCC2(Cc3ccccc3NC2=O)C1 (stereo not given)	-19%[138 µM]	33%[87.6 µM]	?	-15%[87.6 µM]	2%[70.6 µM]	i
O=C(c1cccs1)N1CCC(N2C(=O)C(OCC3CC3)C23CCCCC3)CC1 (stereo not given)	-4%	-16%	?	0%	-3%	i
SMILES	3T3 cytotox	SNCA expr inh	HEK cytotox	SNCA viab count	hNpr1 antagonist	Luciferase inh
COc1ccc(-c2ccnc(N[C@H]3CO[C@H]4[C@@H]3OC[C@@H]4NS(=O)(=O)c3ccc4ccccc4c3)n2)cc1	?	-21%	22µM*	-8%	?	i
Cc1cc(C)n2ncc(C(=O)NCc3cc4n(n3)CCN(C(=O)N(C)C)C4)c2n1	-6%	25%	i	1%	3%	i
CCCc1noc(-c2nc(-c3ccc4c(c3)OCO4)no2)n1	-6%	98%	-21%	22%	-16%	13µM*
COc1ccc(NC(=O)Cn2c(-c3ccc(F)cc3)nc(C)c(CCO)c2=O)cc1OC	?	?	?	-15%	-6%	i
c1ccc(-c2ccc3ncc(Nc4ccc5c(c4)OCCO5)n3n2)cc1	?	9%[87.6 µM]	89µM*	10%[87.6 µM]	-11%[70.6 µM]	?
COc1ccc(C(=O)NC2CCN(c3cc(-c4ccc(Cl)cc4)[nH]n3)CC2)c(C)c1	?	17%	?	10%	?	i
CCC1(C(=O)NCc2ccc(Cl)cc2)CCCCC(=O)N1 (stereo not given)	2%	5%	5%	-1%	3%	i
O=C(c1cccc(Cl)c1)N1CCc2nc(-c3ccccc3)nc(-c3ccc(Cl)cc3)c2C1	?	?	28µM*	-16%	-11%	i
COCc1nc(C2CC(N)C2)cc(N(C)Cc2noc3c2CCCC3)n1 (stereo not given)	-26%	-23%	-20%	-3%	6%	i
COc1ccc(-n2cc(CN3CCC(O)CC3)c(-c3cccc(F)c3)n2)cc1	79µM*	54%	?	-11%	-1%	40µM*
NC(=O)[C@@H]1CCCN1CC[C@H]1CN(C(=O)COc2ccccc2)CC[C@H]1CC(=O)O	-26%[174 µM]	2%[87.6 µM]	-19%[172 µM]	2%[87.6 µM]	1%[70.6 µM]	i
CC(=O)Nc1ccc(CN2CCC3CC(=O)NCCC3C2)cc1 (stereo not given)	?	5%	-6%	3%	·	·
COc1ccccc1CCC(=O)N1CCCN(c2cc(-c3ccc(Cl)cc3)[nH]n2)CC1	35µM*	-24%	?	2%	-26%	i
CCOc1ccc(C(=O)NC2CCCN(c3cc(-c4ccc(OC)cc4)[nH]n3)C2)cc1OCC (stereo not given)	-15%	7%	?	1%	1%	i
CCNC(=O)c1coc(COc2ccc3c(c2)C(c2ccc(F)cc2)N(C(=O)CC(C)C)CC3)n1 (stereo not given)	?	-31%	?	-4%	-18%	i
O=C1CCN(S(=O)(=O)c2ccccc2)CCCN(C(=O)CN2CCCC2=O)CCN1	-7%	1%	i	-1%	4%	i
